PubChem BioAssay AID2561 (National Center for Advancing Translational Sciences (NCATS), 2010)
Inconclusive results are not listed. A call without a number means that no potency is given here. Activity calls are given as the source filed them. Calls follow the shape of the dose curve; as a rule, active = well fitted inhibition curve with a large enough effect; inconclusive = small, poorly fitted or top-dose-only effect, or effect the other way; inactive = flat fitted curve, though single readings scatter.

The compounds below were run against Pyruvate kinase (Leishmania mexicana) (UniProt Q27686) (assay: Confirmation Assay for Inhibitors of Leishmania Mexicana Pyruvate Kinase (LmPK): for Probe SAR). Conditions: purified LmPK, ATP generation, Kinase-Glo luminescence; series mostly up to 57.5 µM.
Pyruvate kinase (Leishmania mexicana), sequence (Q27686 whole entry, looked up): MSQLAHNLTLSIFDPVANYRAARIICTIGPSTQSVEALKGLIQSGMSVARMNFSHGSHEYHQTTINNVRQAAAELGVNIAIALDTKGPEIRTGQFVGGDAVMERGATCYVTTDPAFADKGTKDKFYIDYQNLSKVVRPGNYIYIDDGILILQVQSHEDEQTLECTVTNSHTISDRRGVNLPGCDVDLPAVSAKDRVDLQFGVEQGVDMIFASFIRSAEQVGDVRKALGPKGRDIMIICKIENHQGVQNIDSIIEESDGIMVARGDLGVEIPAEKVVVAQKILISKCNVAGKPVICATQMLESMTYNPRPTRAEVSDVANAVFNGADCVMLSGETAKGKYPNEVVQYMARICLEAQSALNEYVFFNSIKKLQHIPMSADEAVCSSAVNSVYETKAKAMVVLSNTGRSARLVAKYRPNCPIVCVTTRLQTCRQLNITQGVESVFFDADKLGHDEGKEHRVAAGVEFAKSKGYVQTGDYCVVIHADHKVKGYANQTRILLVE
Summary of the method: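 Purified LmPK (0.1 nM) converted ADP (0.1 mM, ~10-fold below Km) plus PEP (0.5 mM, at Km) to ATP over 1 h at room temperature in pH 7.2 imidazole buffer. Generated ATP was read by luciferase luminescence.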
Potency is read from the fitted curve at half-maximal effect.

Q: Which Potency does the source give for O=C1CCc2cc(S(=O)(=O)Nc3ccc(-c4ccccc4)cc3)ccc2N1 here?
A: Its Potency is “inactive”.

Q: For COc1ccc(N2C(=O)c3ccccc3S2(=O)=O)cc1, which Potency is on record?
A: The Potency was “inactive”.

Q: For Cc1ccc(NS(=O)(=O)c2cc3c(cc2-c2ccco2)NC(=O)CO3)cc1C, which Potency is on record?
A: The Potency was “inactive”.

Q: How did the Potency turn out when O=C1CCc2cc(S(=O)(=O)Nc3cccc(C(F)(F)F)c3)ccc2N1 was run?
A: The Potency was “inactive”.

Q: For Cc1ccccc1OC1=NS(=O)(=O)c2ccccc21, which Potency is on record?
A: Its Potency is 4.43 µM (active).

Q: With Cc1ccc(NS(=O)(=O)c2ccc(F)cc2)cc1C as the compound, how does the Potency read?
A: The Potency was “inactive”.

Q: O=C1c2ccc3ccccc3c2C(=O)C1c1cc(=O)c2ccccc2[nH]1 (centres undefined) was tested. Which Potency did it give?
A: The Potency was “inactive”.

Q: N#Cc1ccccc1OC1=NS(=O)(=O)c2ccccc21 was tested. Which Potency did it give?
A: The Potency was 5.8 µM (active).

Q: Which Potency does the source give for Cc1ccc(NS(=O)(=O)c2ccc3c(c2)CCN(C(=O)C(F)(F)F)C3)cc1C here?
A: The Potency was “inactive”.

Q: How did the Potency turn out when CCOc1ccc2[nH]c(C3C(=O)c4ccccc4C3=O)cc(=O)c2c1 was run?
A: The Potency was “inactive”.

Q: For CCCCN1C(=O)c2ccccc2C1=O, which Potency is on record?
A: Its Potency is “inactive”.

Q: For O=S1(=O)N=C(Sc2cccc3cccnc23)c2ccccc21, which Potency is on record?
A: Its Potency is 2.91 µM (active).

Q: Which Potency does the source give for O=C(O)c1ccccc1OC1=NS(=O)(=O)c2ccccc21 here?
A: Its Potency is 1.63 µM (active).

Q: Which Potency does the source give for Cc1cc(C)c2ccc(C3C(=O)c4ccc(O)cc4C3=O)nc2c1 (centres undefined) here?
A: Its Potency is “inactive”.

Q: Cc1ccc(NS(=O)(=O)c2cc3c(cc2Cl)CCC(=O)N3)cc1C was tested. Which Potency did it give?
A: The Potency was “inactive”.

Q: For O=S1(=O)N=C(Oc2cccc(C(F)(F)F)c2)c2ccccc21, which Potency is on record?
A: Its Potency is 4.61 µM (active).

Q: For Nc1ccccc1OC1=NS(=O)(=O)c2ccccc21, which Potency is on record?
A: Its Potency is “inactive”.

Q: How did the Potency turn out when O=S1(=O)N=C(N2CCOCC2)c2ccccc21 was run?
A: Its Potency is “inactive”.

Q: For Cc1ccccc1Nc1c(-c2ccc(Cl)s2)nc2ccccn12, which Potency is on record?
A: The Potency was “inactive”.
